Source: PubChem BioAssay (NCI)
About 83,000 compounds went through this panel and 20% of them were active in at least one assay; those are over-represented in the sample as a whole.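 Interpretation: 100, growth as untreated; towards 0, rising growth inhibition; 0, no net growth; 0 to -100, cell death. Compounds scoring below 10 were considered active.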 A number with no mark means an inactive call. Active and inactive are the calls of the source.

Test system: LOX IMVI melanoma
Test: NCI-60 one-dose screen, 48 h (100 = growth as untreated, 0 = no growth, -100 = all killed)
Details: 10 µM
Experimental: Growth inhibition of the LOX IMVI human tumor cell line is measured as a screen for anti-cancer activity. Cells are grown in 96 well plates and exposed to the test compound for 48 hours. Compounds are tested at a single concentration, which is 10^-5 M for most compounds. The reported endpoint is percent growth (GI% or GIPRCNT), where numbers from 0 - 100% represent growth inhibition, and numbers from -100% - 0 represent cell death. For example, a value of 40 represents 60% growth inhibition. A value of 0 means no net growth occurred over the course of the experiment. A value of -40 indicates 40% of cells at the beginning of the experiment died by the end of the experiment. A value of -100 means all cells are dead at the end of the experiment.
NCI-60 Human Tumor Cell Lines Screen was performed using the standard one-dose NCI protocol, which is described in more detail at https://dtp.cancer.gov/discovery_development/nci-60/default.htm.
Compounds with GIPRCNT values below 10 were considered active. Activity score was based on GIPRCNT using the following formula: […]
Score is 0 for GIPRCNT values of 100 or above, 50 for GIPRCNT values of 0, and 100 for GIPRCNT values of -100.

Row | SMILES | growth
1 | CCOC(=O)c1ccc(NC(C)=O)o1 | 95.4%
2 | CCOC(=O)/C(C)=C\c1ccc(OC)c(OC)c1 | 98%
3 | O=C(O)c1cc(I)ccc1O | 92%
4 | O=C(OCC1CCCO1)c1ccc([N+](=O)[O-])cc1 (stereo not given) | 104%
5 | Nc1ncc([N+](=O)[O-])cn1 | 99.7%
6 | O=c1cc(Cl)nc2ccccn12 | 103%
7 | CCOC(=O)C(=O)CC(=O)c1ccccc1 | 98.6%
8 | NCC(O)C(O)C(O)C(O)CO (stereo not given) | 97.8%
9 | C=CCc1cc(OC)c(O)c(OC)c1 | 101%
10 | CC1(c2ccccc2)CO1 (stereo not given) | 103%
11 | CCOc1ccc(C(=O)O)cc1 | 98.7%
12 | Cc1cc2c(C(C)C)c(O)c(O)c(C=Nc3ccccc3[N+](=O)[O-])c2c(O)c1-c1c(C)cc2c(C(C)C)c(O)c(O)c(C=Nc3ccccc3[N+](=O)[O-])c2c1O | 81.3%
13 | O=C(N/N=C\c1ccc(Cl)cc1Cl)c1ccncc1 | 85.4%
14 | C=CCS(C)(=O)=O | 103%
15 | OCC1CCC(O)C(CO)N1 (stereo not given) | 100%
16 | Nc1ccc2ccccc2c1-c1c(N)ccc2ccccc12 | 36.8%
17 | c1ccc2[nH]c(Cc3nc4ccccc4[nH]3)nc2c1 | 109%
18 | Cc1ccc(OC(=O)c2ccccc2)cc1 | 105%
19 | CCOC(=O)C(CCC#N)(CCC#N)C(=O)OCC | 111%
20 | CC(C)C1CCC(C)C(O)C1 (stereo not given) | 99.6%

Row | SMILES | growth
21 | CN1CCCN(C(c2ccccc2)c2ccc(Br)cc2)CC1 (stereo not given) | 69.7%
22 | Cc1c(-c2ccc(C3CCCCC3)cc2)nc2ccc(F)cc2c1C(=O)O | 8.7% (active)
23 | NC(=S)c1c(N)n(C2OC(CO)C(O)C2O)c2ncnc(N)c12 (stereo not given) | -3.22% (active)
24 | O=C(O)c1ccccc1Cc1ccc2c(c1)CCCC2 | 109%
25 | Nc1ncnc(Nc2ccccc2)n1 | 104%
26 | NNC(=O)N/N=C1\C(=O)N(c2nccs2)C(=O)C(=O)C1c1nc2ccccc2s1 (stereo not given) | 96.3%
27 | O=C(Nc1ccccc1)c1ccco1 | 97.6%
28 | Cc1ccc(N2C(=O)c3cccc4c(N)c(S(=O)(=O)O)cc(c34)C2=O)cc1 | 95%
29 | COC1OC(C(O)C(O)CO)C(O)C(O)C1O (stereo not given) | 102%
30 | COc1nc(Nc2cccc(C(F)(F)F)c2)nc(OC)n1 | 107%
31 | Clc1ncnc2nc[nH]c12 | 95.1%
32 | CCC(/C=C\C(C)=O)CC | 97.4%
33 | Cc1c(Cl)cccc1NC(=S)NC(=O)c1ccccc1 | 99.3%
34 | CCCC(OC(C)=O)c1ccc2c(c1)OCO2 (stereo not given) | 103%
35 | CCOC(=O)c1ccc(Nc2sc(C(=O)c3ccc(Br)cc3)c(N)c2C#N)cc1 | 38.8%
36 | CCOC(=O)C(COS(C)(=O)=O)(COS(C)(=O)=O)C(=O)OCC | 98.3%
37 | Cn1/c(=N\N=C\c2ccccc2OCCO)sc2ccccc21 | 100%
38 | N#C/C(=C\NC(=S)N=Nc1c(O)[nH]c2ccccc12)c1nc2ccccc2s1 | 96.6%
39 | CC(C)NC(=O)OCc1c(COC(=O)NC(C)C)c(-c2ccc(Cl)cc2)n2c1CCC2 | 30.5%
40 | O=[N+]([O-])c1ccc(-c2nc(N(CCO)CCO)c3ccccc3n2)o1 | -65.6% (active)
